The structures appear in SMILES notation. The campaign covered roughly 96,000 compounds. About 19,000 (20%) were called active. Not all results are given here. Unmarked numbers belong to inactive results.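 How the source made its calls: active means blocking of liver enzyme CYP2C9 beyond about 50% at 5 µM (limit read from the data); inactive means the rest.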

For the assay, the target named is Cytochrome P450 2C9 (Homo sapiens) (UniProt P11712). Put plainly: blockers of cytochrome P450 2C9 activity – biochemical, luminescence, ADME assay, primary screen (AID 777). The note with it: CYP2C9 Supersomes, luciferin-H conversion, at 5 µM, hits give high values.
Cytochrome P450 2C9 (Homo sapiens), sequence (P11712 whole entry, looked up): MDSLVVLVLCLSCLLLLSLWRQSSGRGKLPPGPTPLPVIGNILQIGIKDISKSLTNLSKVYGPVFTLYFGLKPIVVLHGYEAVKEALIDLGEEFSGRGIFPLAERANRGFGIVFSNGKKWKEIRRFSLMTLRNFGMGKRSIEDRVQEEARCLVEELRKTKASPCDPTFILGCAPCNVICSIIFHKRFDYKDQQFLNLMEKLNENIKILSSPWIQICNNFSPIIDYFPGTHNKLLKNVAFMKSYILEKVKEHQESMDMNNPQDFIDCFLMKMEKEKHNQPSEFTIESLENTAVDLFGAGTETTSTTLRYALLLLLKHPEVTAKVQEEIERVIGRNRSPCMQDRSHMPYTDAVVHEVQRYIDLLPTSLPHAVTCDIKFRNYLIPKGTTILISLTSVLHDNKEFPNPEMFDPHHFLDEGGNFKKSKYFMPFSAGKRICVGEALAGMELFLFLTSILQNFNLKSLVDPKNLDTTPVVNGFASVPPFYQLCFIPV
Take `CCOP(=S)(OCC)SCOC(=O)NCC(=O)OC`: the inhibition is 71.1% (active).

Consider `COC(=O)C(O)(c1ccc(NC(=O)c2ccco2)c(OC)c1)C(F)(F)F` (stereo not given), for which the inhibition is 75.9% (active).

With `c1cncc(CNC2=NCCC2)c1`, the inhibition was -10.2%.

For the compound `COc1ccc(CCn2c(O)c(C=NC3CC3)c(=O)[nH]c2=O)cc1OC`, the inhibition was 16.5%.

As to `CC(=O)c1ccc(OC(NC(=O)Cc2ccccc2)C(Cl)(Cl)Cl)cc1` (stereo not given), the inhibition is 86.4% (active).

As for `CCc1nc2ccccc2c(=O)n1-c1cccc(OC)c1`, the inhibition was -4%.

In the case of `CCOC(=O)C1CN(C)CCC1=O` (stereo not given), the inhibition is 1.1%.

With `Cc1ccc(N(C)C(=O)Oc2cccc3ccc(C)nc23)cc1`, the inhibition was 36.4%.

Turning to `COc1ccccc1-n1c(O)c(C=NC2CC2)c(=O)[nH]c1=O`, the inhibition was -3.5%.

In the case of `O=C(c1cc(S(=O)(=O)N2CCOCC2)ccc1F)N1CCC2(CC1)OCCO2`, the inhibition was -0.4%.

With `COC(=O)C(c1ccccc1)N1CCCCCC1` (stereo not given), the inhibition was 5.8%.

With `Cc1ccc2c(c1)C1CN(C)CCC1N2C(=O)Cn1nnc(-c2ccccc2F)n1` (stereo not given), the inhibition was 4.5%.

Take `Cc1ccc(Cn2nnnc2CN2CCC(n3nnc4ccccc43)CC2)cc1`: the inhibition is 93.4% (active).

As for `CN1CCN(Cc2ccc(OC(F)(F)F)cc2)CC1`, the inhibition was 3.1%.

For the compound `Cn1c(O)c(C=Nc2ccc3c(c2)CCC3)c(=O)n(C)c1=O`, the inhibition was 11.5%.

As to `O=C(COc1ccc2ccccc2c1)N1CCN(Cc2ccncc2)CC1`, the inhibition is 90.5% (active).

Take `Cc1ccc(C)c(NC2=NCCCS2)c1`: the inhibition was -2.6%.

`CC(C)c1ccc(O)c(CN2CCN(c3ccccc3)CC2)c1`: the inhibition was 19.1%.

Turning to `CCOC(=O)c1c(N)n(CCN2CCOCC2)c2nc3ccccc3nc12`, the inhibition is 25.6%.

For the compound `CCC(=NCCc1ccccc1)c1c(O)n(C2CCCCC2)c(=O)[nH]c1=O`, the inhibition is 68.4% (active).

As for `CC1(C)C(c2ccccc2)=NC(c2cccnc2)=[N+]1[O-]`, the inhibition was 38.2%.

In the case of `CCCCCCN=C(CC)c1c(O)n(CCCC)c(=O)[nH]c1=O`, the inhibition is 93.6% (active).

For the compound `Cc1nc2ccccn2c1P(=S)(N1CCCCC1)N1CCCCC1`, the inhibition was 11.7%.

As for `CCOC(=O)c1c(-c2ccccc2)oc2ccc(OC(=O)N(C)C)cc12`, the inhibition was 55% (active).

Consider `CC(=O)N(C1=NCCCS1)c1ccccc1F`, for which the inhibition is 18.1%.

As to `COC(=O)N(c1ccc(OC)cc1)P1(=S)OCCC(C)O1` (stereo not given), the inhibition was 12.9%.

As for `C/C(CCc1c[nH]c2ccccc12)=N\O`, the inhibition was -21.6%.

In the case of `COc1ccc(-c2nc(CS(=O)CC(=O)N3CCC4(CC3)OCCO4)c(C)o2)cc1` (stereo not given), the inhibition is 14.5%.

Regarding `c1ccc(C2NCc3ccccc3-n3cccc32)cc1` (stereo not given), the inhibition was 19.1%.

Take `Cn1c(O)c(C=NCCCC(=O)O)c(=O)n(C)c1=O`: the inhibition is -3.8%.

For the compound `CCOC(=O)c1c(N)n(Cc2ccccc2)c2nc3ccccc3nc12`, the inhibition is 12%.

On to `COc1ccc(C(=O)C2CN(C)CC2C(=O)c2ccc(OC)cc2)cc1` (stereo not given), for which the inhibition was 12.4%.

Consider `COc1cc(Cn2c(N)c(C(=O)NCc3ccco3)c3nc4ccccc4nc32)cc(OC)c1OC`, for which the inhibition was 100% (active).

With `CCC(=NCc1ccco1)c1c(O)n(Cc2ccccc2)c(=O)[nH]c1=O`, the inhibition was 35.4%.

`CCOC(=O)CC1=C(C(=O)OCC)C2(C(=O)N1)C(C(=O)OC)=C(N)Oc1ccccc12` (stereo not given): the inhibition was 20.6%.

For the compound `O=C1/C(=C\c2ccc3c(c2)OCO3)N2CCC1CC2`, the inhibition was 22.5%.

Turning to `CNC(=O)N(C)c1nnc(C(C)(C)C)s1`, the inhibition is -22.2%.

Take `Nc1ccc(C(=O)N/N=C2/CN3CCC2CC3)cc1`: the inhibition was 8%.

Consider `CCNc1nc2[nH]c(=O)c3c(c2s1)OC(N)=C(C#N)C3c1cccs1` (stereo not given), for which the inhibition is -5.9%.

For the compound `CC(=O)N1CN2CN(C(C)=O)CC(C(=O)c3ccc(Br)cc3)(C2)C1`, the inhibition is -14.6%.

As for `COc1ccc(CCn2c(O)c(C=NCCCn3ccnc3)c(=O)[nH]c2=O)cc1OC`, the inhibition is 61.3% (active).

Consider `CCCCCn1c(=O)c(C(=O)Nc2c(C)n(C)n(-c3ccccc3)c2=O)c(O)c2ccccc21`, for which the inhibition was 25.9%.

In the case of `N#Cc1ccc(Cn2cc(C(=O)c3ccco3)c3ccccc32)cc1`, the inhibition is 77.3% (active).

As to `CN1CCC(N(C)Cc2cccnc2)CC1`, the inhibition is -6.3%.

As to `CCC(=NCCCO)c1c(O)n(-c2ccc(OC)cc2)c(=O)[nH]c1=O`, the inhibition is -2.8%.

On to `CCN1CCN(C(=O)Cc2coc3cc(C)cc(C)c23)CC1`, for which the inhibition is -3.2%.

For the compound `Cc1cccc(-n2c(C)nc3cc(C(=O)N4CCC5(CC4)OCCO5)ccc32)c1`, the inhibition is 13.7%.

With `Cc1cc(N2C(=O)C3CCCN3C2c2ccc(Cl)c(Cl)c2)no1` (stereo not given), the inhibition was 41.4%.

As to `CN1C2C=C(N(C(=O)c3ccc(Cl)cc3)c3ccccc3)CC1CC2` (stereo not given), the inhibition was 6.8%.

For `CCOC(=O)C1=C(C)OC(N)=C(C(=O)OC)C12C(=O)Nc1ccc(Br)cc12` (stereo not given), the inhibition is 22%.

In the case of `CSC1=NP(=S)(SC)N(C)c2nc3n(c21)CCC3` (stereo not given), the inhibition is 9.2%.

As to `O=C1NC(=O)C(C/C=C/c2ccccc2)C(=O)N1`, the inhibition was -3%.

As for `CC(=NCc1ccc2c(c1)OCO2)c1c(O)[nH]c(=O)[nH]c1=O`, the inhibition is -11.9%.

In the case of `CC[N+](CC)(CC)CCCCCCCCCC[N+](CC)(CC)CC`, the inhibition is -4.4%.

With `COC(=O)CN1C(=O)C2(C(C(=O)OC)=C(N)Oc3ccccc32)C2=C1CC(C)(C)CC2=O` (stereo not given), the inhibition was 38.6%.

With `CCN(CC)P(=O)(Oc1cccc(C)c1)N(CC)CC`, the inhibition is 46.2%.

For the compound `O=c1c2ccccc2nc(-c2ccco2)n1-c1ccc(Br)cn1`, the inhibition is -4.8%.

As for `CC1=C(C(=O)Nc2ccccc2)SCCO1`, the inhibition is -1.2%.

Regarding `CCOC(=O)C(O)(c1ccc(N)c(OC)c1)C(F)(F)F` (stereo not given), the inhibition is 25.7%.

Take `C=CCN1C(=O)C2(C(C(=O)OCC)=C(N)Oc3c2c(=O)oc2ccccc32)c2ccccc21` (stereo not given): the inhibition is 88.5% (active).

Turning to `Cc1cc(C)cc(NC(=S)NC2CC3CCCC(C2)N3Cc2cccs2)c1` (stereo not given), the inhibition was 8.1%.

As to `CC(=NCC1CCCO1)c1c(O)n(-c2ccccc2)c(=O)[nH]c1=O` (stereo not given), the inhibition is 27.9%.

Take `O=C(O)C1CSC(c2cccnc2)N1` (stereo not given): the inhibition is -16.9%.

Consider `N[C@@H](Cc1c[nH]c2ccccc12)c1nnc(SCc2c(F)cccc2Cl)o1`, for which the inhibition was 70.3% (active).

Regarding `Fc1cccc(F)c1CN1CCN(Cc2c(F)cccc2F)CC1`, the inhibition is 7.2%.

Turning to `CC(=O)NC(=O)NC(C)Cc1ccccc1` (stereo not given), the inhibition was -12.4%.

For `C=Cn1ccnc1P(=S)(c1cc(N(CC)CC)ns1)c1nccn1C=C`, the inhibition is 12.6%.

In the case of `CCOC(=O)C(O)(c1ccc(NC(=O)c2ccco2)c(OC)c1)C(F)(F)F` (stereo not given), the inhibition is 71.4% (active).

Consider `CCOc1ccc(C2SCC(=O)Nc3c2c(C)nn3C2CCOC(C)(C)C2)cc1` (stereo not given), for which the inhibition was 7.4%.

Turning to `O=C(CN1CCCCC1)Nc1ccc(Br)cc1C(=O)c1ccccc1Cl`, the inhibition was 8.7%.

For the compound `CC12CN3CC(C)(CN(C1)C3c1cccs1)C2` (stereo not given), the inhibition is -10.5%.

`CCOC(=O)c1c(C)c(C(=O)N2CCC3(CC2)OCCO3)c(C)n1CC`: the inhibition is 31.2%.

As for `O=C(c1cc(-c2ccncc2)nc2ccccc12)N1CCC2(CC1)OCCO2`, the inhibition is 41.9%.

With `CCOc1ccc(CN(CCCl)CCCl)cc1C(=O)OC`, the inhibition was 97.3% (active).

On to `CC(=O)c1c(O)n(C2CCCCCC2)c(=O)[nH]c1=O`, for which the inhibition is 82.9% (active).

For `C[N+]12CN3CN(CN(C3)C1)C2`, the inhibition was 0.8%.

With `CN1CCN(Cc2ccccc2C(F)(F)F)CC1`, the inhibition was 0.4%.

For the compound `O=C(CSC1c2ccccc2-c2ccccc21)N/N=C/c1ccccc1`, the inhibition is 21.3%.

For `CC(=C1C(=O)c2ccccc2C1=O)N1CCN(CCN=Cc2c(O)n(C)c(=O)n(C)c2=O)CC1`, the inhibition is 43.2%.

For `CCC(=O)CC(c1ccc([N+](=O)[O-])cc1)c1c(O)c2ccccc2oc1=O` (stereo not given), the inhibition was 75.8% (active).

In the case of `Cc1ccc(P(=S)(c2ccc(C)o2)N2CCOCC2)o1`, the inhibition is 11%.

With `COc1ccccc1CN1CCN(C(=O)Cc2ccccc2)CC1`, the inhibition was 31.5%.

Turning to `COc1ccccc1N1CCN(C(CNC(=O)Oc2ccccc2)c2cccnc2)CC1` (stereo not given), the inhibition is 44.1%.

Take `Fc1ccc(N2CCN(Cc3ccc4c(c3)OCO4)CC2)cc1`: the inhibition was 14.2%.

For `CCN(CC)CCOC(=O)c1cc2cc(COC)ccc2o1`, the inhibition is -1.3%.

Regarding `O=C(CCN1CCCCC1)NCC(=O)Nc1ccc(Br)cc1C(=O)c1ccccc1`, the inhibition was -14.9%.

Consider `COc1ccc(CN2CCN(c3ccccc3F)CC2)c(OC)c1`, for which the inhibition is 60.9% (active).

With `CCCC(C)n1[nH]c(=O)c2c1NC(=O)CSC2c1ccc(OC)c(OC)c1` (stereo not given), the inhibition is 1.7%.

As to `CC(=NC1CCN(Cc2ccccc2)CC1)c1c(O)n(C)c(=O)n(C)c1=O`, the inhibition was 17.4%.

Regarding `Cc1cccc(N2C(=O)NC(=O)/C(=C\c3cnn(-c4ccccc4)c3)C2=O)c1`, the inhibition is -9.5%.

`NC(=O)Nc1cccc(C(F)(F)F)c1`: the inhibition was -12.3%.

`Cc1nc2nc(C)c(CCC(=O)N3CCC4(CC3)OCCO4)c(C)n2n1`: the inhibition was 3.8%.

Regarding `Cc1cc(OCc2cc(C(=O)O)oc2C)c2c3c(c(=O)oc2c1)CCCC3`, the inhibition is 22.2%.

Take `CC(=O)Nc1ccccc1C(=O)OCC(=O)c1cccc2ccccc12`: the inhibition was 80.7% (active).

For the compound `CCN(CC)C(=O)c1ccc(NC(=O)c2cc(-n3cnnc3)ccc2Cl)cc1`, the inhibition was 32.9%.

Regarding `CCC/C(=N\O)c1c[nH]c2ccccc12`, the inhibition was 10.1%.

With `CC(C)c1ccc(OCC(=O)N2CCN(C)CC2)c(Br)c1`, the inhibition is -1.3%.

As to `CNP1(NC)=Nc2nn(-c3ccccc3)c(N)c2C(c2ccccc2)=N1`, the inhibition was -4%.

Turning to `O=C(C1CC(=O)N(C2CCCC2)C1)N1CCC2(CC1)OCCO2` (stereo not given), the inhibition is 9.5%.

In the case of `CN(C)C(=O)NC(O)C(Cl)(Cl)Cl` (stereo not given), the inhibition was 74.8% (active).

Consider `O=C(c1cc2nc(-c3ccccc3)cc(-c3ccccc3)n2n1)N1CCC2(CC1)OCCO2`, for which the inhibition was 94.6% (active).

For `COc1ccc(S(=O)(=O)NCc2ccc(C(=O)N3CCC4(CC3)OCCO4)cc2)cc1`, the inhibition was 4.3%.

In the case of `CCCCCn1c(=O)c(C(=O)NCc2ccccn2)c(O)c2ccccc21`, the inhibition was 78.1% (active).

For `Cn1c(C(=O)N2CCC(C(=O)N3CCC4(CC3)OCCO4)CC2)cc2sccc21`, the inhibition was -32.3%.

For `CC(C)(C)c1ccc(CN2C(=O)CN=C(c3ccccc3)c3ccccc32)cc1`, the inhibition was 18.9%.

For `O=c1c2ccccc2nc(-c2ccc(Cl)cc2Cl)n1-c1ccncc1`, the inhibition was 17.2%.

In the case of `OC(CNC1CCCCC1)c1ccccc1` (stereo not given), the inhibition was 28.7%.

For the compound `COc1ccc(C2NCc3ccc4c(c3-n3cccc32)OCO4)cc1OC` (stereo not given), the inhibition is 10.3%.

As to `CCCCn1c(O)c(C(CC)=NCc2ccco2)c(=O)[nH]c1=O`, the inhibition is 56.4% (active).

Consider `COc1ccccc1N=C1SCCCN1C`, for which the inhibition is -3.6%.

Turning to `c1ccc2sc(C3CCCNC3)nc2c1` (stereo not given), the inhibition was -23%.

As for `CCc1cccc2c(C#N)cn(CC(=O)N3CCOCC3)c12`, the inhibition was 37.3%.

With `CN1CCN(C(=O)COc2ccc(C(C)(C)C)cc2Br)CC1`, the inhibition is -18%.

Turning to `CCOC(=O)C1SC2(C(F)(F)C(F)F)CC1(O)c1c(c(OC)c3occc3c1OC)O2` (stereo not given), the inhibition was 87% (active).

Turning to `CCN1c2nc3c(C)cccn3c(=O)c2CC2(C(=O)N(C)C(=O)N(C)C2=O)C1C` (stereo not given), the inhibition is -8.4%.
